The values below come from PubChem BioAssay (NCI).

SMILES strings stand for the structures. About 83,000 compounds went through this panel and 20% of them were active in at least one assay; those are over-represented in the sample as a whole.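 Testing used 96-well plates and a 48-hour single-concentration exposure. Example: -40 means 40% of the starting cells died.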 Values without a mark were called inactive. Calls of active or inactive are those of the source. The calls were made as follows: active = growth percent below 10; inactive = the rest.

Some test systems named below: SR leukemia; RPMI-8226 leukemia; OVCAR-8 ovarian; OVCAR-5 ovarian; OVCAR-4 ovarian; SK-OV-3 ovarian; IGROV1 ovarian; OVCAR-3 ovarian; HS 578T breast; NCI/ADR-RES ovarian.
Holding throughout (experiment): NCI-60 one-dose screen, 48 h (100 = growth as untreated, 0 = no growth, -100 = all killed)
Holding throughout (settings): 10 µM

Take `CC(C)CCOC(=O)c1ccccc1`: the growth in the experiment on SR leukemia is 107%; in the experiment on RPMI-8226 leukemia, 118%; with OVCAR-8 ovarian, 99.4%; with OVCAR-5 ovarian it was 105%; in the experiment on OVCAR-4 ovarian it was 107%; with SK-OV-3 ovarian, 104%. Moreover, the growth with IGROV1 ovarian is 102%; in the experiment on OVCAR-3 ovarian, 107%; with HS 578T breast, 105%; with NCI/ADR-RES ovarian it was 107%.
For the compound `O=[N+]([O-])c1ccc(Cl)c(S(=O)(=O)O)c1`, the growth with SR leukemia was 89.2%; in the experiment with RPMI-8226 leukemia, 100%; in the experiment with OVCAR-8 ovarian it was 104%; with OVCAR-5 ovarian, 105%; with OVCAR-4 ovarian, 111%; with SK-OV-3 ovarian, 110%. Also, the growth is 123% in the experiment with IGROV1 ovarian, 106% in the experiment with OVCAR-3 ovarian, 104% in the experiment on HS 578T breast and 108% in the experiment with NCI/ADR-RES ovarian.
On to `CCOC(=O)CNN`, for which the growth is 106% in the experiment with SR leukemia; 110% with RPMI-8226 leukemia; 96.1% with OVCAR-8 ovarian; 112% in the experiment on OVCAR-5 ovarian; 106% with OVCAR-4 ovarian; 108% in the experiment on SK-OV-3 ovarian. Further, the growth with IGROV1 ovarian was 112%; in the experiment with OVCAR-3 ovarian, 108%; in the experiment with HS 578T breast, 105%; in the experiment with NCI/ADR-RES ovarian, 112%.
`CCOc1ccc2[nH]c(=S)sc2c1`: the growth is 97.7% in the experiment with SR leukemia; 97.1% in the experiment with RPMI-8226 leukemia; 96.4% in the experiment on OVCAR-8 ovarian; 97.6% with OVCAR-5 ovarian; 108% in the experiment with OVCAR-4 ovarian; 105% with SK-OV-3 ovarian. The growth is 88.5% with IGROV1 ovarian, 117% with OVCAR-3 ovarian, 96% with HS 578T breast and 104% with NCI/ADR-RES ovarian.
In the case of `O=C1C=C(Nc2ccc([N+](=O)[O-])cc2)c2ccccc2C1=O`, the growth is 23.9% in the experiment on SR leukemia; 18% in the experiment on RPMI-8226 leukemia; 35.1% in the experiment with OVCAR-8 ovarian; 86.9% in the experiment with OVCAR-5 ovarian; 45.3% with OVCAR-4 ovarian; 62.3% in the experiment with SK-OV-3 ovarian. In addition, the growth in the experiment with IGROV1 ovarian is 60.8%; in the experiment on OVCAR-3 ovarian it was 7.94% (active); in the experiment on HS 578T breast, 47.5%; in the experiment with NCI/ADR-RES ovarian, 32.5%.
As for `CNS(=O)(=O)c1ccc(Cl)c(Cl)c1`, the growth is 78.1% in the experiment on SR leukemia; 136% in the experiment with RPMI-8226 leukemia; 99.2% in the experiment on OVCAR-8 ovarian; 98.5% in the experiment with OVCAR-5 ovarian; 99.8% in the experiment with OVCAR-4 ovarian; 105% with SK-OV-3 ovarian. The growth in the experiment with IGROV1 ovarian was 114%; with OVCAR-3 ovarian, 123%; in the experiment with HS 578T breast, 98.9%; with NCI/ADR-RES ovarian, 110%.
As for `Cc1cc(Cc2cc(C)c(N)cc2N)c(N)cc1N`, the growth in the experiment on SR leukemia is 55.2%; in the experiment on RPMI-8226 leukemia, 92.8%; in the experiment on OVCAR-8 ovarian it was 89.7%; in the experiment with OVCAR-5 ovarian, 116%; in the experiment on OVCAR-4 ovarian, 111%; in the experiment with SK-OV-3 ovarian, 82.2%. Also, the growth in the experiment on IGROV1 ovarian is 87.5%; in the experiment with OVCAR-3 ovarian, 94.9%; with HS 578T breast, 93.8%; with NCI/ADR-RES ovarian, 95.8%.
Regarding `O=c1[nH]c(O)c(/C=C2/C=Nc3ccccc32)[nH]1`, the growth with SR leukemia was 76.3%; in the experiment with RPMI-8226 leukemia it was 78%; with OVCAR-8 ovarian, 98.1%; in the experiment with OVCAR-5 ovarian, 96%; in the experiment on OVCAR-4 ovarian, 90%; in the experiment with SK-OV-3 ovarian it was 112%. The growth in the experiment with IGROV1 ovarian was 93.8%; in the experiment on OVCAR-3 ovarian it was 100%; in the experiment with HS 578T breast it was 95.1%; in the experiment on NCI/ADR-RES ovarian it was 96.4%.
Regarding `CCCCOC(OCCCC)c1ccccc1`, the growth is 103% with SR leukemia; 110% in the experiment on RPMI-8226 leukemia; 108% with OVCAR-8 ovarian; 107% with OVCAR-5 ovarian; 109% in the experiment with OVCAR-4 ovarian; 115% in the experiment with SK-OV-3 ovarian. Besides, the growth in the experiment with IGROV1 ovarian is 115%; in the experiment on OVCAR-3 ovarian, 105%; in the experiment on HS 578T breast, 111%; in the experiment on NCI/ADR-RES ovarian, 97.9%.
Take `CSC(=N\N=C\c1ccc(N(C)C)cc1)/N=C/N(C)C`: the growth in the experiment on SR leukemia is 99%; in the experiment with RPMI-8226 leukemia it was 92.3%; with OVCAR-8 ovarian it was 102%; with OVCAR-5 ovarian it was 95.5%; with OVCAR-4 ovarian, 107%; in the experiment on SK-OV-3 ovarian, 106%. In addition, the growth in the experiment with IGROV1 ovarian is 105%; in the experiment with OVCAR-3 ovarian, 112%; in the experiment on HS 578T breast, 90.1%; in the experiment with NCI/ADR-RES ovarian, 119%.
For the compound `Cc1ccc(N)cc1[N+](=O)[O-]`, the growth with SR leukemia is 115%; in the experiment on RPMI-8226 leukemia it was 116%; in the experiment with OVCAR-8 ovarian, 103%; in the experiment with OVCAR-5 ovarian, 116%; with OVCAR-4 ovarian, 83.3%; with SK-OV-3 ovarian it was 112%. The growth was 110% with IGROV1 ovarian, 115% in the experiment with OVCAR-3 ovarian, 113% in the experiment with HS 578T breast and 102% with NCI/ADR-RES ovarian.
For `Cc1cc(C)c(CC(=O)O)c(C)c1`, the growth is 98.5% in the experiment with SR leukemia; 112% in the experiment with RPMI-8226 leukemia; 102% in the experiment on OVCAR-8 ovarian; 103% in the experiment on OVCAR-5 ovarian; 95.1% in the experiment on OVCAR-4 ovarian; 110% with SK-OV-3 ovarian. The growth in the experiment with IGROV1 ovarian is 108%; in the experiment on OVCAR-3 ovarian it was 104%; with HS 578T breast, 109%; in the experiment with NCI/ADR-RES ovarian it was 103%.
With `COc1cc2c3cc1Oc1c(OC)c(OC)cc4c1C(Cc1ccc(O)c(c1)Oc1ccc(cc1)CC3N(C)CC2)N(C)CC4` (stereo not given), the growth in the experiment with SR leukemia is -1.66% (active); in the experiment with RPMI-8226 leukemia, -27.4% (active); in the experiment with OVCAR-8 ovarian it was 7.71% (active); in the experiment on OVCAR-5 ovarian, -0.193% (active); in the experiment with OVCAR-4 ovarian, 13.5%; with SK-OV-3 ovarian, 43%. For the same compound, the growth with IGROV1 ovarian is 13.7%; in the experiment on OVCAR-3 ovarian, 18.8%; in the experiment on HS 578T breast, 55.3%; in the experiment with NCI/ADR-RES ovarian it was 0.974% (active).
Consider `CCC(C)(C)C1CCC(O)CC1` (stereo not given), for which the growth in the experiment with SR leukemia was 102%; in the experiment with RPMI-8226 leukemia, 101%; in the experiment with OVCAR-8 ovarian it was 102%; with OVCAR-5 ovarian, 92.5%; with OVCAR-4 ovarian it was 107%; in the experiment on SK-OV-3 ovarian it was 103%. The growth with IGROV1 ovarian was 107%; with OVCAR-3 ovarian, 104%; with HS 578T breast it was 101%; with NCI/ADR-RES ovarian, 96.7%.
`Oc1ccccc1O`: the growth in the experiment on SR leukemia was 75.5%; with RPMI-8226 leukemia, 60.1%; with OVCAR-8 ovarian, 86.3%; in the experiment on OVCAR-5 ovarian it was 106%; in the experiment with OVCAR-4 ovarian it was 77.4%; in the experiment on SK-OV-3 ovarian, 120%. Also, the growth was 79.1% in the experiment with IGROV1 ovarian, 92.3% in the experiment on OVCAR-3 ovarian, 112% with HS 578T breast and 90.2% with NCI/ADR-RES ovarian.
